Measured values as given in PubChem BioAssay AID651711 (Broad Institute, 2012).
Several values for one entry are separate records, joined by “and”; a condition that tells them apart may be missing. Identical values can stand only once. In all, about 350,000 compounds went through this assay and about 180 (0.051%) were called active. This is one part of a sample in which actives are shown more often than they occur.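 How the source made its calls: active means mean replicate inhibition above about 25%, with every replicate also reaching it (limit read from the data, passing the limit was not always enough); inconclusive means only one of those two criteria met; inactive means neither criterion met.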

What follows are molecules tested against Protein disulfide-isomerase A6 (Homo sapiens) (UniProt Q15084) (assay: inhibitors of ERp5-driven insulin aggregation, primary screen, biochemical, turbidity, absorbance 650 nm, single point (AID 651711)). Conditions: 90 min, at 9.99 µM, hits give high values.
Sequence of Protein disulfide-isomerase A6 (Homo sapiens) (Q15084 whole entry, looked up): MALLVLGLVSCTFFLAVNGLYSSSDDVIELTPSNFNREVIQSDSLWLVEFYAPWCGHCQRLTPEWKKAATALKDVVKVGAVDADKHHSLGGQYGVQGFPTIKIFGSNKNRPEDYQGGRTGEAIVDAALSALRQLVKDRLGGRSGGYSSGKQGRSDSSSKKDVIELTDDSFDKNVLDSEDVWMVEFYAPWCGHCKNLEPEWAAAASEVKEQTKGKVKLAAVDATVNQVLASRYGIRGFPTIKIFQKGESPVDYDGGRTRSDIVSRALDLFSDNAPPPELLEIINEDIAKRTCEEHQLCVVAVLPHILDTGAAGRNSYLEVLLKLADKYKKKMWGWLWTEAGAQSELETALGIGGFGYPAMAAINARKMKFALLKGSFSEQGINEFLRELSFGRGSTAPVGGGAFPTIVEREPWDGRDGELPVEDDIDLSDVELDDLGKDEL

For COc1ccc(S(=O)(=O)N2CC[C@@H]3[C@H](CO)Nc4ccc(C#Cc5cccc(OC)c5)cc4[C@@H]32)cc1, which inhibition is on record?
Its inhibition is 4.05% (inactive).

With C[C@@H]1CCCCO[C@H](CN(C)S(=O)(=O)c2ccc(Cl)cc2)[C@@H](C)CN([C@H](C)CO)C(=O)c2cc(NC(=O)Nc3ccc4c(c3)OCO4)ccc2O1 as the molecule, how does the inhibition read?
The inhibition was 0.772% (inactive).

COc1ccc(C#Cc2cccc(-c3nc(C(=O)O)cc4c3[C@@H](CCO)N(S(=O)C(C)(C)C)C4)c2)cc1OC (some centres undefined) was tested. Which inhibition did it give?
Its inhibition is -1.96% (inactive).

Which inhibition does the source give for CC=Cc1ccc2n(c1=O)C[C@H]1[C@H](CO)[C@@H](C(=O)NCC3CC3)N(Cc3nccs3)[C@@H]21 (mixture of isomers) here?
The inhibition was -2.63% (inactive).

For C[C@@H]1CN([C@H](C)CO)C(=O)c2cc(-c3ccc(F)cc3)cnc2O[C@@H]1CN(C)C(=O)C1CCC1, which inhibition is on record?
The inhibition was 1.7% (inactive).

O=C(C[C@H]1CC[C@@H]2[C@H](COC[C@H](O)CN2Cc2ccccc2F)O1)NC1CCC1 was tested. Which inhibition did it give?
The inhibition was -3.28% (inactive).

Which inhibition does the source give for Cc1ccc(S(=O)(=O)N(C)C[C@@H]2Oc3ccc(N(C)C)cc3C(=O)N([C@@H](C)CO)C[C@H]2C)cc1 here?
The inhibition was -2.31% (inactive).

How did the inhibition turn out when O=S(=O)(c1ccccc1)N1CCCCN2[C@@H](CO)[C@H](c3ccc(C#Cc4cccnc4)cc3)[C@@H]2C1 was run?
The inhibition was -0.401% (inactive).

With COc1ccccc1NC(=O)Nc1ccc2c(c1)OC[C@H](C)NC[C@H](C)[C@@H](OC)CN(C)C2=O as the molecule, how does the inhibition read?
The inhibition was 7.16% (inactive).

Which inhibition does the source give for C[C@@H]1CN([C@@H](C)CO)C(=O)Cc2cc(NC(=O)Cc3cn(C)c4ccccc34)ccc2O[C@H]1CN(C)C(=O)NC1CCCCC1 here?
The inhibition was 5.6% (inactive).

For COc1cccc(-c2cnc3c(c2)C(=O)N([C@@H](C)CO)C[C@H](C)[C@H](CN(C)C(C)=O)O3)c1, which inhibition is on record?
The inhibition was 1.61% (inactive).

COc1ccc(Br)cc1/C=N/Nc1ccc(S(=O)(=O)Nc2ccccc2C(=O)O)cc1[N+](=O)[O-] was tested. Which inhibition did it give?
Its inhibition is -6.38% (inactive).

For C[C@@H]1CN([C@H](C)CO)C(=O)Cc2cc(NC(=O)Nc3ccccc3)ccc2O[C@@H]1CN(C)Cc1ccc(C(F)(F)F)cc1, which inhibition is on record?
The inhibition was 1.88% (inactive).

How did the inhibition turn out when CO[C@H]1CN(C)C(=O)c2ccc(NC(=O)C3CCC3)cc2OC[C@@H](C)N(Cc2ccccn2)C[C@H]1C was run?
The inhibition was -2.1% (inactive).

Which inhibition does the source give for C[C@@H]1CN([C@H](C)CO)S(=O)(=O)c2ccc(-c3ccncc3)cc2O[C@H]1CN(C)S(=O)(=O)c1ccccc1F here?
Its inhibition is -3.02% (inactive).

Which inhibition does the source give for Cn1cnc(S(=O)(=O)N2C[C@@H](O)COC[C@H]3O[C@@H](CC(=O)NCc4ccc(F)cc4)CC[C@@H]32)c1 here?
The inhibition was -0.766% (inactive).

For CCC(=O)N(C)C[C@H]1[C@H](c2ccc(-c3ccccc3F)cc2)[C@@H](CO)N1C(C)=O, which inhibition is on record?
Its inhibition is -0.23% (inactive).

O=C(CC1CC1)N1[C@@H](CO)[C@@H](c2ccccc2)C12CN(S(=O)(=O)c1ccccc1)C2 was tested. Which inhibition did it give?
Its inhibition is 7.09% (inactive).

COc1ccc2c3c([nH]c2c1)[C@H](CO)N(Cc1ccccc1Cl)CC31CN(C(=O)C2CC2)C1 was tested. Which inhibition did it give?
The inhibition was 32% (active).

With Cc1ccc(S(=O)(=O)Nc2ccc3c(c2)C(=O)N([C@H](C)CO)C[C@H](C)[C@@H](CN(C)S(=O)(=O)c2cccs2)O3)cc1 as the molecule, how does the inhibition read?
Its inhibition is 3.96% (inactive).

For COc1ccc2c3c(n(C)c2c1)[C@@H](CO)N(C(=O)CN1CCOCC1)CC31CN(C(=O)CC2CC2)C1, which inhibition is on record?
Its inhibition is -0.576% (inactive).

With COc1cccc(C(=O)OCC(=O)c2[nH]c(C)c(C(C)=O)c2C)c1 as the molecule, how does the inhibition read?
The inhibition was 27.2% (active).

For CO[C@H]1CN(C)C(=O)c2cc(NC(=O)C3CCC3)ccc2OC[C@H](C)N(CC2CCCCC2)C[C@@H]1C, which inhibition is on record?
The inhibition was -3.58% (inactive).

For O=C(Nc1cccc(F)c1)N1CC(=O)N2[C@H](C1)[C@H](c1ccc(-c3ccccc3F)cc1)[C@@H]2CO, which inhibition is on record?
The inhibition was -0.993% (inactive).

With CCCNC(=O)N1[C@@H]2CNC[C@H]1C2c1ccc(-c2cccc(C)c2)cc1 (some centres undefined) as the molecule, how does the inhibition read?
The inhibition was 2.37% (inactive) and -1.56% (inactive).

For COCC(=O)Nc1ccc2c(c1)C(=O)N(C)[C@@H]1CC[C@@H](CC(=O)NCCCN(C)C)O[C@@H]1CO2, which inhibition is on record?
Its inhibition is -2.7% (inactive).

Which inhibition does the source give for CCC(=O)Nc1ccc2c(c1)OC[C@H](C)N(C(=O)c1ccccc1F)C[C@@H](C)[C@H](OC)CN(C)C2=O here?
The inhibition was 12.1% (inactive).

COc1ccc2c3c(n(C)c2c1)[C@@H](CO)NCC31CCN(CC2CCCC2)CC1 was tested. Which inhibition did it give?
Its inhibition is 1.66% (inactive).

O=C(C[C@H]1CC[C@H]2[C@@H](COC[C@@H](O)CN2CC2CCCC2)O1)NCC1CC1 was tested. Which inhibition did it give?
The inhibition was 5.23% (inactive).

O=C(NCC1CC1)[C@@H]1[C@@H](CO)[C@@H]2Cn3c(ccc(-c4ccncc4)c3=O)[C@@H]2N1Cc1cocn1 was tested. Which inhibition did it give?
Its inhibition is 6.61% (inactive).

Which inhibition does the source give for Cc1noc(C)c1S(=O)(=O)N(C)C[C@H]1Oc2ccc(NS(=O)(=O)c3cccs3)cc2C(=O)N([C@H](C)CO)C[C@H]1C here?
The inhibition was -0.984% (inactive).

COc1ccc2c3c(n(C)c2c1)[C@@H](CO)N(C(=O)c1ccc(F)cc1)CC31CN(C(=O)c2ccc(F)cc2)C1 was tested. Which inhibition did it give?
The inhibition was 1.03% (inactive).

With CCCNC(=O)C[C@H]1C[C@H]2c3cc(NC(=O)COC)ccc3O[C@H]2[C@H](CO)O1 as the molecule, how does the inhibition read?
The inhibition was 2.76% (inactive).

How did the inhibition turn out when C[C@H](CO)N1C[C@H](C)[C@H](CN(C)CC2CCCCC2)Oc2ccc(NC(=O)CCN3CCOCC3)cc2CC1=O was run?
The inhibition was 0.283% (inactive).

With C/C=C/c1ccc([C@H]2[C@@H](CO)N(C(=O)C3CC3)[C@@H]2CNC(=O)NC(C)C)cc1 as the molecule, how does the inhibition read?
Its inhibition is -0.982% (inactive).

Which inhibition does the source give for C[C@@H]1CN([C@@H](C)CO)C(=O)CCCn2cc(nn2)CO[C@@H]1CN(C)Cc1ccccc1C(=O)O here?
Its inhibition is 1.73% (inactive).

C[C@H]1CN([C@@H](C)CO)C(=O)Cc2cc(NS(=O)(=O)c3cccs3)ccc2O[C@@H]1CN(C)Cc1ccc(Oc2ccccc2)cc1 was tested. Which inhibition did it give?
Its inhibition is 0.293% (inactive).

How did the inhibition turn out when COc1ccc2c3c(n(C)c2c1)[C@@H](CO)N(CC1CC1)CC31CCN(C(=O)c2ccc3c(c2)OCO3)CC1 was run?
The inhibition was -0.398% (inactive).

Which inhibition does the source give for COC(=O)[C@@H]1[C@@H](CO)[C@@H]2Cn3c(ccc(-c4ccc(OC)cc4)c3=O)[C@@H]2N1S(C)(=O)=O here?
Its inhibition is 4.09% (inactive).

For COC(=O)CNC(=O)c1ccccc1[N+](=O)[O-], which inhibition is on record?
The inhibition was -6.79% (inactive).

For Cc1ccc(S(=O)(=O)Nc2ccc3c(c2)C(=O)N([C@@H](C)CO)C[C@H](C)[C@H](CN(C)C(=O)Nc2ccc(C(F)(F)F)cc2)O3)cc1, which inhibition is on record?
The inhibition was -3.11% (inactive).

With CCNC(=O)C[C@@H]1CC[C@@H]2[C@@H](COc3ccc(NC(C)=O)cc3C(=O)N2C)O1 as the molecule, how does the inhibition read?
Its inhibition is -7.17% (inactive).

How did the inhibition turn out when COCC#Cc1ccc([C@H]2[C@H](CO)N3C(=O)CN(C(=O)Nc4ccccc4F)C[C@@H]23)cc1 was run?
The inhibition was 3.85% (inactive).

For CCC(=O)N(C)C[C@@H]1Oc2cc(-c3ccc(OC)cc3)ccc2S(=O)(=O)N([C@@H](C)CO)C[C@H]1C, which inhibition is on record?
Its inhibition is 0.0355% (inactive).

Which inhibition does the source give for COC(=O)[C@]12C[C@H](CC(=O)NCc3ccccc3)C(=O)N(CCC3=CCCCC3)C1=C[C@H](C(C)(C)C)O[C@@H]2C here?
Its inhibition is 15.6% (inactive).

Which inhibition does the source give for CCN1C(=O)N[C@@H]2C[C@H](C(=O)N3CCCC3)[C@H](C)[C@H](c3ccccc3)C[C@@H]21 here?
Its inhibition is 0.542% (inactive).

For O=C(CCN1CCCCC1)NCC[C@H]1CC[C@@H](NC(=O)C2CCOCC2)[C@H](CO)O1, which inhibition is on record?
The inhibition was -1.07% (inactive).

Cc1noc(C)c1S(=O)(=O)Nc1ccc2c(c1)C(=O)N([C@H](C)CO)C[C@H](C)[C@H](CN(C)S(C)(=O)=O)OCCCC[C@H](C)O2 was tested. Which inhibition did it give?
Its inhibition is -0.161% (inactive).

For C/C=C/c1ccc([C@@H]2[C@H](CO)N(C(=O)c3cnccn3)C23CN(C(C)=O)C3)cc1, which inhibition is on record?
Its inhibition is -4.61% (inactive).

With CCC(=O)N1CC(=O)N2[C@H](CO)[C@@H](c3ccc(-c4ccc(C(=O)N(C)C)cc4)cc3)[C@@H]2C1 as the molecule, how does the inhibition read?
Its inhibition is -1.19% (inactive).

CO[C@H](CN(C)C(=O)c1ccc2c(c1)OCO2)[C@H](C)CN([C@@H](C)CO)S(=O)(=O)c1ccc(Cl)cc1 was tested. Which inhibition did it give?
The inhibition was 3% (inactive).

Which inhibition does the source give for COc1ccccc1C#Cc1cnc2c(c1)C(=O)N([C@H](C)CO)C[C@H](C)[C@H](CN(C)S(=O)(=O)c1cn(C)cn1)O2 here?
Its inhibition is -2.62% (inactive).

For CO[C@@H]1CN(C)C(=O)c2cc(NC(=O)C3CCOCC3)ccc2OC[C@H](C)N(Cc2cccnc2)C[C@H]1C, which inhibition is on record?
The inhibition was 7.73% (inactive).

How did the inhibition turn out when Cc1noc(C)c1NC(=O)N(C)C[C@@H]1Oc2ccc(NC(=O)C3CC3)cc2C(=O)N([C@H](C)CO)C[C@@H]1C was run?
Its inhibition is 7.46% (inactive).

C[C@@H](NC(=O)C[C@@H]1C=C[C@@H](NC(=O)CN2CCOCC2)[C@H](CO)O1)c1ccccc1 was tested. Which inhibition did it give?
Its inhibition is 10.6% (inactive).

Cc1ccc(-c2ccccc2[C@H]2[C@@H](C#N)N(c3ncc(-c4ccccc4)s3)[C@@H]2CO)cc1 was tested. Which inhibition did it give?
The inhibition was -0.798% (inactive).

COCC(=O)Nc1ccc2c(c1)C(=O)N(C)[C@@H]1CC[C@H](CC(=O)NCC3CC3)O[C@@H]1CO2 was tested. Which inhibition did it give?
Its inhibition is 7.57% (inactive).

Which inhibition does the source give for COc1ccccc1-c1cnc2c(c1)C(=O)N([C@H](C)CO)C[C@H](C)[C@@H](CN(C)C(=O)CC1CC1)O2 here?
Its inhibition is -2.32% (inactive).

Which inhibition does the source give for CCC(=O)Nc1ccc2c(c1)OC[C@@H](C)N(Cc1cncnc1)C[C@H](C)[C@@H](OC)CN(C)C2=O here?
The inhibition was 1.32% (inactive).

Which inhibition does the source give for COCCNC(=O)c1ccccc1NS(=O)(=O)c1ccc(C)c([N+](=O)[O-])c1 here?
Its inhibition is 32.3% (active).

For CCC(=O)N(C)C[C@@H]1Oc2cc(C#C[C@H](C)O)ccc2S(=O)(=O)N([C@@H](C)CO)C[C@H]1C, which inhibition is on record?
The inhibition was -0.347% (inactive).

How did the inhibition turn out when CN(C)CC(=O)Nc1ccc2c(c1)[C@H]1C[C@H](CC(=O)NCc3ccccn3)O[C@@H](CO)[C@H]1O2 was run?
The inhibition was -3.52% (inactive).

C[C@H](CO)N1C[C@H](C)[C@@H](CN(C)C(=O)Cc2ccncc2)Oc2ncc(C3=CCCCC3)cc2C1=O was tested. Which inhibition did it give?
Its inhibition is 4.38% (inactive).

Which inhibition does the source give for COc1ccc(CN2C[C@@H](C)[C@H](OC)CN(C)C(=O)c3cc(NC(C)=O)ccc3OC[C@@H]2C)cc1 here?
Its inhibition is 4.2% (inactive).
